This is part of a sample that, as a whole, favours compounds with a hit. Of some 83,000 tested, about 20% had one in any assay.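 A percent growth of 40 corresponds to 60% growth inhibition; 0 means no net growth; -100 means all cells died. Active threshold: below 10.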 Calls of active or inactive are those of the source.

This assay deals with OVCAR-5 ovarian. The assay is described as follows: NCI-60 one-dose screen, 48 h (100 = growth as untreated, 0 = no growth, -100 = all killed). Particulars: 10 µM unless noted. As for the experimental part:
Growth inhibition of the OVCAR-5 human tumor cell line is measured as a screen for anti-cancer activity. Cells are grown in 96 well plates and exposed to the test compound for 48 hours. Compounds are tested at a single concentration, which is 10^-5 M for most compounds. The reported endpoint is percent growth (GI% or GIPRCNT), where numbers from 0 - 100% represent growth inhibition, and numbers from -100% - 0 represent cell death. For example, a value of 40 represents 60% growth inhibition. A value of 0 means no net growth occurred over the course of the experiment. A value of -40 indicates 40% of cells at the beginning of the experiment died by the end of the experiment. A value of -100 means all cells are dead at the end of the experiment.
NCI-60 Human Tumor Cell Lines Screen was performed using the standard one-dose NCI protocol, which is described in more detail at https://dtp.cancer.gov/discovery_development/nci-60/default.htm.
Compounds with GIPRCNT values below 10 were considered active. Activity score was based on GIPRCNT using the following formula: […]
Score is 0 for GIPRCNT values of 100 or above, 50 for GIPRCNT values of 0, and 100 for GIPRCNT values of -100.
With `O=C1Nc2ccccc2/C1=C/c1cccn1CCCCn1c2ccccc2c(=O)c2ccccc21`, the growth was 77.9% (inactive).

Consider `Clc1ccc2c(NC3CCC(N4CCOCC4)CC3)ccnc2c1` (stereo not given), for which the growth is 105% (inactive).

As to `c1ccc2cc(C[n+]3ccn(CCCCCCCCCCn4cc[n+](Cc5ccc6ccccc6c5)c4)c3)ccc2c1`, the growth is 12.8% (inactive).

On to `O=C1Nc2ccc(C(=O)O)cc2/C1=N/c1nnc(Sc2ccccc2)s1`, for which the growth is 113% (inactive).

Take `Cc1ccc(-c2nc(N3CCCNCC3)c3oc(-c4ccccc4)nc3n2)cc1`: the growth was -87.3% (active).

Turning to `COc1cc2c(c(OC)c1OC)CCC(c1cccc(NC(=O)c3ccc(Br)cc3)c1)O2` (stereo not given), the growth was 93.3% (inactive).

For the compound `CCOC(=O)c1cc(C)n(-c2ccc(C(=O)O)cc2)c1C`, the growth was 76.7% (inactive).

Consider `CCc1ncnc2c1ccn2C(C)c1ccc(OC)c(F)c1` (stereo not given), for which the growth is 88.1% (inactive).

Turning to `COc1cc(-c2nc3sccn3c2-c2ccnc(NCCNS(=O)(=O)c3ccccc3)n2)ccc1F`, the growth is 113% (inactive).

Consider `Nc1[nH]n2cc(-c3ccccc3)nc2c1N=Nc1ccc(S(N)(=O)=O)cc1`, for which the growth was 65.4% (inactive).

On to `CC/C=C\C[C@H](O)C/C=C1/C(=O)C=C[C@@H]1C/C=C\CCCC(=O)N(C)C`, for which the growth was 19.2% (inactive).

As for `N=C(N)c1ccc(-c2ccc(-c3ccc(Cl)c(Cl)c3)s2)nc1`, the growth is 20.1% (inactive).

For `Cc1c(-c2ccc(O)cc2)n(Cc2ccc(OCCN3CCCCCC3)cc2)c2ccc(O)cc12`, the growth is 87.9% (inactive).

For `CN(c1cc2ncc(=O)[nH]c2cc1NC(N)=NCc1ccc(Cl)cc1)C1CCCCC1`, the growth was 73.2% (inactive).

With `Oc1c(I)cc(I)cc1CNCc1ccccn1`, the growth was 61.9% (inactive).

Regarding `Cc1[nH]c(C(=O)Nc2ccc(C(=O)N3CCN(c4cc5c(cc4F)c(=O)c(C(=O)O)cn5C4CC4)CC3)cc2OC(C)C)c(Cl)c1Cl`, the growth was 95.1% (inactive).

As to `Cn1ccc(=O)c(C(=O)Nc2nsc3ccc([N+](=O)[O-])cc23)c1`, the growth is 84% (inactive).

In the case of `CSc1nc2ncc([N+](=O)[O-])c(=O)n2[nH]1`, the growth is 106% (inactive).

Regarding `COC(=O)CC[C@H](C)[C@H]1CC[C@H]2[C@@H]3CC[C@@H]4CC5(CC[C@]4(C)[C@H]3CC(=O)[C@]12C)Nc1ccccc1NC5=NC(C)(C)C` (stereo not given in full), the growth is 89.1% (inactive).

As for `CS(=O)(=O)c1ccc(-c2cnn3ccc(-c4cccc(S(=O)(=O)C5CC5)c4)nc23)cc1`, the growth is 68.7% (inactive).

Take `O=C(CN1CCOCC1)Nc1nc(-c2cc3ccccc3oc2=O)cs1`: the growth is 95.5% (inactive).

With `COc1ccc(-c2nn(-c3cccc(Cl)c3)cc2-c2cc(-c3ccc(Br)cc3)nc(N)n2)cc1`, the growth is 97.2% (inactive).

Turning to `C/C(Cc1ccc(Cl)cc1)=C(\c1ccc(O)cc1)c1ccc(Cl)cc1`, the growth is 92.5% (inactive).

Regarding `c1cc2c(ccc3[nH]c(-c4ccc5[nH]ncc5c4)c4c(c32)CCCC4)n1`, the growth is 80.4% (inactive).

On to `CCN(CC)CCn1c2ccc(O)cc2c2sc3cc(O)ccc3c(=O)c21`, for which the growth was 54% (inactive).

With `OB1OCc2cc(/C=C/c3cccc(C(F)(F)F)c3)ccc21`, the growth was 37.6% (inactive).

`O=S(=O)(Nc1cc(F)cc(Cl)c1)c1ccc(-c2cnc(C3CC3)o2)cc1`: the growth is 50.8% (inactive).

On to `COc1cc(NS(=O)(=O)c2ccc(-c3cnc(C4CC4)o3)cc2)ccc1F`, for which the growth was 36.7% (inactive).

Consider `CN(C)c1ccc(-c2c(C#N)c(N)nn2C(=O)c2ccc(NC(=O)c3ccccn3)cc2)cc1`, for which the growth was 95.7% (inactive).

Regarding `O=[N+]([O-])c1ccc(O)cc1Br`, the growth was 94% (inactive).

Regarding `O=C(/C=C/c1ccco1)Nc1ncc(Cc2cccc(C(F)(F)F)c2)s1`, the growth is 30.3% (inactive).

As for `O=C(Nn1c2c(sc1=NC1CC1)C(=O)c1ccccc1C2=O)c1cc2ccc1CCc1ccc(cc1)CC2`, the growth is 111% (inactive).

As to `CNC(=O)c1ccccc1Oc1nc(Nc2cc(OC)c(OC)c(OC)c2)ncc1Br`, the growth was 71.2% (inactive).

With `CCCCCC(/C=N\NC(=S)N/N=C/C(=C/c1ccccc1)CCCCC)=C\c1ccccc1`, the growth is 105% (inactive).

Regarding `COc1cc(-c2cncn2-c2ccc(-c3nc4ccc(F)cc4s3)cc2)ccc1F`, the growth is 75.7% (inactive).

Consider `c1ccc([P+](c2ccccc2)(c2ccccc2)c2ccc3c4ccc([P+](c5ccccc5)(c5ccccc5)c5ccccc5)c5cccc(c6cccc2c63)c54)cc1`, for which the growth is 24.3% (inactive).

Consider `O=C(Cn1cc(CSc2nc3ccccc3o2)nn1)Nc1ccc(F)cc1F`, for which the growth is 110% (inactive).

`COC1=CC(c2ccc[nH]2)=N/C1=C\c1[nH]c(C)c(CC(=O)NCc2ccccc2)c1C`: the growth is 31.5% (inactive).

Take `CC(C)COc1nc2c(c(=O)n(C)c(=O)n2C)n1C`: the growth was 112% (inactive).

Take `COCCn1cc(-c2csc(-c3cn(C)c4ccc(Br)cc34)n2)c2cccnc21`: the growth is 68.3% (inactive).

For the origin of these results see PubChem BioAssay (NCI).
